Results: PubChem BioAssay (NCATS)
Several values for one entry are separate records, joined by “and”; a condition that tells them apart may be missing. Equal entries are not always repeated. Records with an inconclusive call do not appear. Entries that show only a call come without a potency. Activity calls are given as the source filed them. Unless noted, calls come from the whole dose curve; as a rule, active = well fitted curve in the direction sought with a large enough effect; inconclusive = small, poorly fitted or top-dose-only effect, or another doubt; inactive = no such curve, though single readings can be large; an effect the other way counts as inactive or inconclusive.

Tests used:
[1] = biological target: Thyroid hormone receptor beta (Homo sapiens) (UniProt P10828); assay: qHTS assay for small molecule agonists of thyroid hormone receptor beta signaling (AID 588545; calls by dose curve)
Summary of the method: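 Compounds were tested as agonists in TR-UAS-bla-GripTite HEK 293 cells. After 18 hrs at 37 C, CCF4 substrate was added and fluorescence read after 2 hrs at room temperature.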

[2] = qHTS assay for small molecule antagonists of retinoid X receptor alpha signaling (AID 588546; active = well fitted inhibition curve with a large enough effect in the signal ratio, with a control signal flat, not every such curve was filed as active; the % refers to the signal ratio;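 note: cells stimulated with 9-cis-retinoic acid as agonist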); conditions: HEK293T RXRa-UAS-bla, beta-lactamase ratio, antagonist mode; measured here: W530 green channel, cytotoxicity proxy
Summary of the method: (§1)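 Beta-lactamase reporter inhibition, read as CCF4 fluorescence ratio (ex 405, em 460/530 nm) after 2 h at RT. HEK293T UAS-bla cells, 2500/well, were stimulated with 9-cis-RA at 500 or 100 nM final alongside test compound for 18 h at 37 C.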

[3] = biological target: Retinoic acid receptor RXR-alpha (Homo sapiens) (UniProt P19793); assay: as above; conditions: HEK293T RXRa-UAS-bla, beta-lactamase ratio, antagonist mode
Summary of the method: as §1

[4] = biological target: Thyroid hormone receptor beta (Homo sapiens) (UniProt P10828); assay: qHTS assay for small molecule antagonists of thyroid hormone receptor beta signaling (AID 588547; active = well fitted inhibition curve with a large enough effect in the signal ratio, with a control signal flat, not every such curve was filed as active; the % refers to the signal ratio;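 note: cells stimulated with 0.4 nM T3 agonist during compound exposure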); conditions: TR-UAS-bla HEK293, beta-lactamase ratio, antagonist mode, 18 h
Summary of the method: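 Inhibition of T3-driven (0.4nM final) beta-lactamase reporter activity was measured over 0.59 nM to 92 uM compound after 18 h at 37 C. The cells were GripTite HEK293 TR-UAS-bla in charcoal/dextran-stripped serum, with CCF4 ratio read-out and IC50 from Hill fits.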

[5] = biological target: Voltage-gated inwardly rectifying potassium channel KCNH2 (Homo sapiens) (UniProt Q12809); assay: qHTS Assay for Small Molecule Inhibitors of the Human hERG Channel Activity (AID 588834);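 note: top concentration of the series differs between compounds; lower thallium flux fluorescence means stronger hERG block; nearly all actives have a fitted effect of over 50% in size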
Summary of the method: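 Concentration-response qHTS measuring drop in thallium-sensitive dye signal. U2OS cells carrying BacMam hERG; compound exposure ~10 min, then stimulation buffer and 2 min read at 1 sec intervals.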

[6] = biological target: Luciferin 4-monooxygenase (Photinus pyralis) (UniProt P08659); assay: Biochemical firefly luciferase enzyme assay for NPC (AID 624030);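 note: purified P. pyralis luciferase at 10 nM with luciferin and ATP substrate; nearly all actives have a fitted effect of over 70% in size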
Summary of the method: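 Direct inhibition of firefly luciferase enzyme (10 nM final, 50 mM Tris Acetate) assessed by luminescence within 5 minutes. Percent activity scaled between DMSO and PTC124 positive control, with concentration-effect curves classified by fit quality and response.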

[7] = qHTS assay for small molecule agonists of the antioxidant response element (ARE) signaling pathway (AID 651741; active = well fitted activation curve with a large enough effect in the signal ratio; the % refers to the signal ratio)
Summary of the method: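 Seeding 2,000 ARE-bla HepG2 cells per well preceded a 5 h incubation at 37 C/5% CO2 and a 16 h compound exposure at 37 C. Beta-lactamase reporter activity was then quantified by fluorescence after 2 h with LiveBLAzer B/G FRET substrate.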

[8] = qHTS assay for small molecule activators of the p53 signaling pathway (AID 651743; active = well fitted activation curve with a large enough effect in the signal ratio, not every such curve was filed as active; the % refers to the signal ratio); conditions: HCT-116 p53RE-bla, beta-lactamase FRET ratio, 16 h; activation: stronger effect = higher value
Summary of the method: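 Screen for p53 pathway agonists uses stably transfected p53RE-bla HCT-116 cells, 4,000 per well, treated 16 h at 37 C with compounds in DMSO.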

[9] = qHTS assay for small molecule activators of the nuclear factor-kappa B (NF-kB) signaling pathway (AID 651749; active = well fitted activation curve with a large enough effect in the signal ratio; the % refers to the signal ratio); conditions: NF-kB-bla ME-180 cells, beta-lactamase FRET ratio, 16 h; activation: stronger effect = higher value
Summary of the method: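 Stably transfected ME-180 line; NF-kB response element upstream of beta-lactamase. Treatment: compound or DMSO, 16 hr. Detection: fluorescent FRET substrate.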

[10] = biological target: Tumor necrosis factor (Homo sapiens) (UniProt P01375); assay: qHTS assay to identify small molecules that stimulate Tumor Necrosis Factor-alpha (TNF-alpha) secretion (AID 651757; active = well fitted curve in the direction sought with a large enough effect in the signal ratio; the % refers to the signal ratio)
Summary of the method: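 THP-1 cells were exposed to compounds for 17 hrs at 37 C, after which secreted TNF-alpha was measured by homogeneous HTRF (TR-FRET) using cryptate- and XL665-labeled anti-TNF-alpha antibodies, read after 3 hr at room temperature.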

[11] = qHTS assay for environmental chemicals that activate the Aryl hydrocarbon Receptor (AhR) signaling pathway (AID 651777); conditions: 1A2-DRE human hepatoma cells, luciferase, 24 h; activation: stronger effect = higher value; note: nearly all actives have a fitted effect of over 15% in size
Summary of the method: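 Luminescence read-out: One-Glo added for 30 min at RT after 24 hr compound treatment (37 C, 5% CO2) of human hepatoma cells expressing a DRE/CYP1A2 promoter–luciferase reporter; increased signal indicates AhR activation.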

[12] = biological target: Peroxisome proliferator-activated receptor alpha (Homo sapiens) (UniProt Q07869); assay: qHTS assay for small molecule agonists of the peroxisome proliferator-activated receptor alpha (PPARalpha) signaling pathway (AID 651778); conditions: PathHunter PPARalpha complementation, chemiluminescence, 6 h; stronger effect = higher value
Summary of the method: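 Chemiluminescence from complemented enzyme reported PPARalpha activation in cells after 6 hr of compound treatment at 37 C. The detection reagent was incubated for 60 min at room temperature, and compounds were scored as agonists.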

[13] = biological target: Nuclear receptor ROR-gamma (Homo sapiens) (UniProt P51449); assay: qHTS assay for small molecule antagonists of the retinoid-related orphan receptor gamma (ROR-gamma) signaling pathway (AID 651802); note: nearly all actives have a fitted effect of over 60% in size
Summary of the method: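 CHO cells carrying TET-inducible ROR-gamma and an ROR response element–luciferase reporter were exposed to compound, then induced with doxycycline. After 16hr at 37C, luminescence was read; lower signal indicates antagonism.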

[14] = qHTS assay for small molecule agonists of the antioxidant response element (ARE) signaling pathway measured by Nrf2-dependant transcriptional activity (AID 720636; active = well fitted curve in the direction sought with a large enough effect in the repeat runs; an effect the other way counts as inactive or inconclusive;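 note: HepG2 cells with an ARE-driven luciferase reporter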)
Summary of the method: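 HepG2 ARE-luc reporter line, 1% dialyzed FBS; 6 hr attachment at 37 C, compound pinned in, 16 hr at 37 C/5% CO2; ONE-Glo, 30 min RT, luminescence read.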

[15] = qHTS assay for small molecule agonists of the antioxidant response element (ARE) signaling pathway measured by Nrf2-dependant transcriptional activity - cell viability counter screen (AID 720653; active = well fitted curve in the direction sought with a large enough effect in the repeat runs; an effect the other way counts as inactive or inconclusive); conditions: ARE-bla HepG2 viability, CellTiter-Glo ATP luminescence, 16 h; max response: stronger effect = lower value
Summary of the method: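 Cytotoxicity counter screen: intracellular ATP quantified by CellTiter-Glo luminescence in the same ARE-bla HepG2 plates, after 16 h compound exposure and a 2 h beta-lactamase substrate step.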

[16] = qHTS Assay for Identifying Gametocytocidal Compounds (AID 743244);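 note: actives lower the fluorescent signal which means gametocytes are killed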; conditions: P. falciparum 3D7 stage III-V gametocytes, alamarBlue, 72 h; max response: stronger effect = lower value
Summary of the method: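 Fluorescence at Ex 525/Em 598 nm, recorded 24 h after alamarBlue addition, reports residual metabolic activity of 3D7 gametocytes (stages III–V) following 72 h compound exposure at 37 °C, 5% CO2.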

[17] = qHTS assay for cell viability of HEK293 cells (AID 743288); conditions: ATP luminescence (CellTiter-Glo), 18 h; max response: stronger effect = lower value; note: nearly all actives have a fitted effect of over 50% in size
Summary of the method: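 Environmental chemicals tested in qHTS format against parental HEK293 cells; 18 h treatment, 37 C; read-out ATP luminescence (CellTiter-Glo), 30 min RT development.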

[18] = qHTS assay for cell viability of the p53RE-bla HCT-116 cell line (AID 743292); note: nearly all actives have a fitted effect of over 55% in size
Summary of the method: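 Luminescent ATP quantitation (CellTiter-Glo) served as the viability read-out; reagent was added after 16 h compound exposure at 37 C and read after 30 min at room temperature. Cells: p53RE-bla HCT-116, 4,000 per well.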

[19] = P-glycoprotein substrates identified in KB-8-5-11 adenocarcinoma cell line, qHTS therapeutic library screen (AID 1346987); note: nearly all actives have a fitted effect of over 65% in size
Summary of the method: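 KB-8-5-11: colchicine-selected sub-line of KB-3-1 over-expressing P-gp; assay medium lacked colchicine. 72 h drug exposure at 37 degree C, CellTiter-Glo.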

[20] = biological target: Cytochrome P450 2D6 (Homo sapiens) (UniProt P10635); assay: Cytochrome P450 family 2 subfamily D member 6 (CYP2D6) small molecule antagonists: luciferase biochemical (cell-free) qHTS assay (AID 1645840; active = well fitted curve in the direction sought with a large enough effect in the repeat runs; an effect the other way counts as inactive or inconclusive; note: nearly all actives have a fitted effect of over 55% in size)
Summary of the method: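 P450-Glo luminescent screen: recombinant CYP2D6 enzyme–proluciferin substrate mix preincubated with compound 10 min at room temperature, then NADPH regeneration added for 1 h at room temperature. Detection reagent added for 20 min; luciferin light read as relative luminescence units.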

[21] = Drug repurposing screens with cells derived from glioblastoma tumor samples (AID 1345199); conditions: GBM patient neurospheres viability, ATP luminescence, 48 h; Potency: tumour line A; series mostly up to 45.9 µM; note: nearly all actives have a fitted effect of over 40% in size
Summary of the method: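 Four patient lines of CD133+ GBM neurospheres were screened at several concentrations; hits were retested in those lines plus three slower-growing GBM lines, using 48-hour treatment and ATP-based viability.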

[22] = biological target: Nuclear receptor subfamily 1 group I member 2 (Rattus norvegicus) (UniProt Q9R1A7); assay: qHTS assay for small molecule activators of the rat pregnane X receptor (rPXR) signaling pathway (AID 651751; call rule not given here); conditions: rPXR reporter cells, luciferase (One-Glo), 24 h
[23] = qHTS assay for small molecule activators of the human pregnane X receptor (PXR) signaling pathway (AID 720659; call rule not given here)

Sequence of Thyroid hormone receptor beta (Homo sapiens) (P10828 whole entry, looked up): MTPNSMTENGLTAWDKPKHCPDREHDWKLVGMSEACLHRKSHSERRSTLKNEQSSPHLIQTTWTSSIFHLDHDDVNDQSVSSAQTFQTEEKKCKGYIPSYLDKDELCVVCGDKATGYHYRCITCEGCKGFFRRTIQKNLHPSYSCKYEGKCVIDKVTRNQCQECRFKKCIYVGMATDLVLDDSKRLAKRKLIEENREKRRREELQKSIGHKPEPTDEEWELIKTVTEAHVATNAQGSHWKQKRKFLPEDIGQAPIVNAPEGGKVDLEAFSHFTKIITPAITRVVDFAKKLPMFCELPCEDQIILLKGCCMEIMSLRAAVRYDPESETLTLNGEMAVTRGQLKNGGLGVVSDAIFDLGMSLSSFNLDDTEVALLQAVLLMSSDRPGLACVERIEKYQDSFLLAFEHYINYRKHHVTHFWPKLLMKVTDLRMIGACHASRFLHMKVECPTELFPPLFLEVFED
Sequence of Peroxisome proliferator-activated receptor alpha (Homo sapiens) (Q07869 whole entry, looked up): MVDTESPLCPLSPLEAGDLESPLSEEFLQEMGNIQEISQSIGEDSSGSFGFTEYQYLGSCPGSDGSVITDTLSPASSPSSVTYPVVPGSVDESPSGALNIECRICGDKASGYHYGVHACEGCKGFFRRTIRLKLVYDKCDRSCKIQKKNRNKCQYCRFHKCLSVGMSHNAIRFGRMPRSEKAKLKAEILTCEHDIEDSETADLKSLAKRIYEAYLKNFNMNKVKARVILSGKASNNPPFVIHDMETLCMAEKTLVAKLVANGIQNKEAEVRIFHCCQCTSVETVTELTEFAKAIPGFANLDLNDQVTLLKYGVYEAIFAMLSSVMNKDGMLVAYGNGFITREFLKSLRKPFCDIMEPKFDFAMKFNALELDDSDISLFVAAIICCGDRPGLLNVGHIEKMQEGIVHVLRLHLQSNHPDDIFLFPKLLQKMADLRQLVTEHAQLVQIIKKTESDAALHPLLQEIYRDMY
Sequence of Nuclear receptor subfamily 1 group I member 2 (Rattus norvegicus) (Q9R1A7 whole entry, looked up): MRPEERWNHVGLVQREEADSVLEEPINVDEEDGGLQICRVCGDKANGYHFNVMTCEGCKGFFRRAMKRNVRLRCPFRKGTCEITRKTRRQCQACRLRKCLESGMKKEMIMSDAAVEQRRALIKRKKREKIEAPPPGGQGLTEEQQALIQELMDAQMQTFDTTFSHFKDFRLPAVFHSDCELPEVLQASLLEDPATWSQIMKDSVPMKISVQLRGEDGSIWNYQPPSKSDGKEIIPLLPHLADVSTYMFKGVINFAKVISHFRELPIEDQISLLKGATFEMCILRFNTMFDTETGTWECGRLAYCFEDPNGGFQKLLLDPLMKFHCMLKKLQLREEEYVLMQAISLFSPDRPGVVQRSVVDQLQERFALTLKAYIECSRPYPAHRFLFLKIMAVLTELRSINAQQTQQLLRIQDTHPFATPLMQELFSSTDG
Sequence of Voltage-gated inwardly rectifying potassium channel KCNH2 (Homo sapiens) (Q12809 whole entry, looked up): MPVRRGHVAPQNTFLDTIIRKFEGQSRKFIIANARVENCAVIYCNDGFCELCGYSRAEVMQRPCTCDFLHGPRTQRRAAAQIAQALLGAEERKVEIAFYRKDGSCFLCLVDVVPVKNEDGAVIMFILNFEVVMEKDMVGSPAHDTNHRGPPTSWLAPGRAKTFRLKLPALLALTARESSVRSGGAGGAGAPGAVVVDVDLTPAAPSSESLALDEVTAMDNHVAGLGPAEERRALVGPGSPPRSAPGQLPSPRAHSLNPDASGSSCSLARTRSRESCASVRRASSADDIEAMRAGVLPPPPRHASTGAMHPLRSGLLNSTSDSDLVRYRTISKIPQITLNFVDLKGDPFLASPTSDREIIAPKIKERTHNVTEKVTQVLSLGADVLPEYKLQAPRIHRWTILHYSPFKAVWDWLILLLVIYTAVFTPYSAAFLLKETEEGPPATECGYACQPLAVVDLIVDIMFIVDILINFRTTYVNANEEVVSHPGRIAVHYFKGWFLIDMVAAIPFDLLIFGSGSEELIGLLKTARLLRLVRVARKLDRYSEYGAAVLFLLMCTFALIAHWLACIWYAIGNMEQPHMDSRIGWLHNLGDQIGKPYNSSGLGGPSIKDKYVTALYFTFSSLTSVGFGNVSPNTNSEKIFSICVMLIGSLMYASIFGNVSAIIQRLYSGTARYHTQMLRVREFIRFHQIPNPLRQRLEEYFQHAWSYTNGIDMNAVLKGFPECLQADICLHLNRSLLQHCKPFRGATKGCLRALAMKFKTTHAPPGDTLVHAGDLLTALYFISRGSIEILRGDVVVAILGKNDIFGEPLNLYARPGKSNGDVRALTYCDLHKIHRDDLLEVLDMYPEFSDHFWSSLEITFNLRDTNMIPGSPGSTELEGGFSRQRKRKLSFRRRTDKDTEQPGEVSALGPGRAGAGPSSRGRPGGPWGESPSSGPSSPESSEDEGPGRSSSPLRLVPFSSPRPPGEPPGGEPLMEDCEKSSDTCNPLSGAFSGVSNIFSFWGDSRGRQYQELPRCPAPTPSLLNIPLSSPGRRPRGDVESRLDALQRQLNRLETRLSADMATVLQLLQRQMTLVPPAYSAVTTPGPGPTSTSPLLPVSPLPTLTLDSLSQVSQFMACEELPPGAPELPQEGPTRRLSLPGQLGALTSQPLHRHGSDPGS
Sequence of Luciferin 4-monooxygenase (Photinus pyralis) (P08659 whole entry, looked up): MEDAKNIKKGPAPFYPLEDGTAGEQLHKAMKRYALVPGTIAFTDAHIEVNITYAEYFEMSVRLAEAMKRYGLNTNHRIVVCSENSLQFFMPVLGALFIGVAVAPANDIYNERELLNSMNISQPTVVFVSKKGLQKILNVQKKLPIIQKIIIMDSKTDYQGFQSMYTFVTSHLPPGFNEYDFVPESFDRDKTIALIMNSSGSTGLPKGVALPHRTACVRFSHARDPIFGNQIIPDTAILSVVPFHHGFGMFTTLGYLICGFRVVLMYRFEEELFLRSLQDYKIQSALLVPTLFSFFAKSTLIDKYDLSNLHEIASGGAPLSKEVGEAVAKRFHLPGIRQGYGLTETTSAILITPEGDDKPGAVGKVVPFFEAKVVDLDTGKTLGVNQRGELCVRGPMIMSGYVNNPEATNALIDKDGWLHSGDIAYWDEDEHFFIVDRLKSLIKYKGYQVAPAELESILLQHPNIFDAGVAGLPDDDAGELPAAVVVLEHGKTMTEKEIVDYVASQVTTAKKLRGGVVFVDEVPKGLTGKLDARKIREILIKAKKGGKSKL
Sequence of Cytochrome P450 2D6 (Homo sapiens) (P10635 whole entry, looked up): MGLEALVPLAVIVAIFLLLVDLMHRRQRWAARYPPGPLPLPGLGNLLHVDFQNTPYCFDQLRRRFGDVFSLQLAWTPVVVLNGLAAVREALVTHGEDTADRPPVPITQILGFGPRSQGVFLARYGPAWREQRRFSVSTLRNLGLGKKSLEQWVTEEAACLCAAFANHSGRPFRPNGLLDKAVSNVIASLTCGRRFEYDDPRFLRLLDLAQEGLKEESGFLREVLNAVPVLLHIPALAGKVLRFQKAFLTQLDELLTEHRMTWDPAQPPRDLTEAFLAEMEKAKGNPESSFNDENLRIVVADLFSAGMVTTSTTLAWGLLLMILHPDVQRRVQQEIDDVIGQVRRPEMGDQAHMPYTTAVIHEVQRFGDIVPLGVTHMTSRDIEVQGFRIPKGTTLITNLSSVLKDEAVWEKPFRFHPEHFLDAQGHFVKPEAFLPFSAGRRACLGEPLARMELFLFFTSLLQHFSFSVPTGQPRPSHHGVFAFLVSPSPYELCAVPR
Sequence of Retinoic acid receptor RXR-alpha (Homo sapiens) (P19793 whole entry, looked up): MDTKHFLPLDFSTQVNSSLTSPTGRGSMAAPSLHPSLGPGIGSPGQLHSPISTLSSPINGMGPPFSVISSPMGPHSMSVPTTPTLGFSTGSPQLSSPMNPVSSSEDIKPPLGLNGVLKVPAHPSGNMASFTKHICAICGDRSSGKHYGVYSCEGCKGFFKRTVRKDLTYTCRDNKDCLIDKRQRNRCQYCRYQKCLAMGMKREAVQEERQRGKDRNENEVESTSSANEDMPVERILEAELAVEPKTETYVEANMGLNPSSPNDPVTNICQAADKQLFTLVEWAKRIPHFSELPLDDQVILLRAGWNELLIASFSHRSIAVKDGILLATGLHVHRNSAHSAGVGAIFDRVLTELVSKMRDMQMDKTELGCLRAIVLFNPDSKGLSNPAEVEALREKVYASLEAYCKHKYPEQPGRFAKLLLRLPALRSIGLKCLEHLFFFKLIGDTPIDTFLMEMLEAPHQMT
Sequence of Tumor necrosis factor (Homo sapiens) (P01375 whole entry, looked up): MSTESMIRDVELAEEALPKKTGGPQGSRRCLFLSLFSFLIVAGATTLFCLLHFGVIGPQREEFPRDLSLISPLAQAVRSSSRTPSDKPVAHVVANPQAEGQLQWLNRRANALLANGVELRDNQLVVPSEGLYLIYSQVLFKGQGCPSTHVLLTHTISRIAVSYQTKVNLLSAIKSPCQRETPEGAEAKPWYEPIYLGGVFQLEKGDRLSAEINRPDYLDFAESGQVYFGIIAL
Sequence of Nuclear receptor ROR-gamma (Homo sapiens) (P51449 whole entry, looked up): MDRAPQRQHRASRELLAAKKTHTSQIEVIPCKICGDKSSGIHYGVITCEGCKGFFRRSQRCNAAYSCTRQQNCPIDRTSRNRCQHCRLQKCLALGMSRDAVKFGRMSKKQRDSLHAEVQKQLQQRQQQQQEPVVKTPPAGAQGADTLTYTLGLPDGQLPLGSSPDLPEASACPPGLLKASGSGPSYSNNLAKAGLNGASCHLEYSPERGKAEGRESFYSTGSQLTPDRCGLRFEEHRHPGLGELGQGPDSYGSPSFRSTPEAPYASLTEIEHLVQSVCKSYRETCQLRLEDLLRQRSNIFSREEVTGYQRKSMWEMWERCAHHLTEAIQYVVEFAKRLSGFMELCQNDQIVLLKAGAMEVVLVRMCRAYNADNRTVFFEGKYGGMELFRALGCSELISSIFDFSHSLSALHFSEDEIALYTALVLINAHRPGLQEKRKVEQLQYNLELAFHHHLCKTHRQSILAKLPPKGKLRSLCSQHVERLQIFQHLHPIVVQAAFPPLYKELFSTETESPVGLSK

Which Potency [1] does the source give for `COC(=O)c1ccccc1C(=O)OC` here?
The Potency was “inactive”.

And the max response [2]?
Its max response is -2.9%.

What about the max response [3] of the same compound?
Its max response is 2.81% (inactive).

And the activity change % (negative = inhibition) [4]?
Its activity change % (negative = inhibition) is 0.995% (inactive) and 14.6% (inactive).

What about the Potency [5] of the same compound?
The Potency was “inactive”.

What about the Potency [6] of the same compound?
Its Potency is “inactive”.

What about the Potency [7] of the same compound?
The Potency was “inactive”.

What about the activation [8] of the same compound?
Its activation is -1.52% (inactive) and -1.95% (inactive).

And the activation [9]?
Its activation is -0.143% (inactive) and 1.34% (inactive).

And the outcome [10]?
Its outcome is “inactive”.

And the activation [11]?
The activation was 1.37% (inactive) and 0.566% (inactive).

What about the max response [12] of the same compound?
Its max response is 0.0123% (inactive) and 4.21% (inactive).

What about the Potency [13] of the same compound?
The Potency was “inactive”.

What about the Potency [14] of the same compound?
The Potency was “inactive”.

What about the max response [15] of the same compound?
The max response was 8.24% (inactive) and 6.8% (inactive).

And the max response [16]?
Its max response is -14.6% (inactive).

And the max response [17]?
Its max response is -1.85% (inactive) and 5.33% (inactive).

What about the outcome [18] of the same compound?
Its outcome is “inactive”.

What about the Potency [19] of the same compound?
Its Potency is “inactive”.

And the Potency [20]?
Its Potency is “inactive”.

And the Potency [21]?
The Potency was “inactive”.

And the max response [22]?
Its max response is 5.6% (inactive) and 2.87% (inactive).

And the outcome [23]?
Its outcome is “inactive”.
